# Measured values published in ChEMBL document CHEMBL1961873, “Compounds: GSK PKIS; Assays: Nanosyn kinase panel” (2012).
# Columns and labels:
# [1] = biological target: Tyrosine-protein kinase SYK (Homo sapiens) (UniProt P43405); conditions: at 1 µM
# [2] = biological target: T1, Tyrosine-protein kinase Tec (Homo sapiens) (UniProt P42680); conditions: at 0.1 µM
# T1 sequence (whole entry): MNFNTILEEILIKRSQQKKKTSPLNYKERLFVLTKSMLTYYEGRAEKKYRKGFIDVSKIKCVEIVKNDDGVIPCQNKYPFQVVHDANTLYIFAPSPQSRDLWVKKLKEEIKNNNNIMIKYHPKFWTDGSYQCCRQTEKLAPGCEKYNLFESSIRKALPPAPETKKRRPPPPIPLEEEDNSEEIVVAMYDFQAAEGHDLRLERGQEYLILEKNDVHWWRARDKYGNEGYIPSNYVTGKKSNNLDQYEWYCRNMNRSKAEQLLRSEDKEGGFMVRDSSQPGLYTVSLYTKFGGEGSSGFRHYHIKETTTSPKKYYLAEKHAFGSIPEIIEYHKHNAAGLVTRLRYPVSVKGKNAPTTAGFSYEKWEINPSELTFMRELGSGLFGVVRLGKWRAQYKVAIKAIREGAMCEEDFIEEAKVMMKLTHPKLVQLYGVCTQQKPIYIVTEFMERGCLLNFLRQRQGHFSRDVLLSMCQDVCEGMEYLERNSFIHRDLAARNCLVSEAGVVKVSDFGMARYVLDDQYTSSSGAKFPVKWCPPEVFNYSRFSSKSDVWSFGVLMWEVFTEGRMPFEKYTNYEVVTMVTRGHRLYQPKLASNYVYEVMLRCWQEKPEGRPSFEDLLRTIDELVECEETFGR
# [3] = biological target: T1, Tyrosine-protein kinase Tec (Homo sapiens); conditions: at 1 µM
# [4] = biological target: Angiopoietin-1 receptor (Homo sapiens) (UniProt Q02763); conditions: at 0.1 µM
# [5] = biological target: Angiopoietin-1 receptor (Homo sapiens) (UniProt Q02763); conditions: at 1 µM
# [6] = biological target: T2, Non-receptor tyrosine-protein kinase TNK1 (Homo sapiens) (UniProt Q13470); conditions: at 0.1 µM
# T2 sequence (whole entry): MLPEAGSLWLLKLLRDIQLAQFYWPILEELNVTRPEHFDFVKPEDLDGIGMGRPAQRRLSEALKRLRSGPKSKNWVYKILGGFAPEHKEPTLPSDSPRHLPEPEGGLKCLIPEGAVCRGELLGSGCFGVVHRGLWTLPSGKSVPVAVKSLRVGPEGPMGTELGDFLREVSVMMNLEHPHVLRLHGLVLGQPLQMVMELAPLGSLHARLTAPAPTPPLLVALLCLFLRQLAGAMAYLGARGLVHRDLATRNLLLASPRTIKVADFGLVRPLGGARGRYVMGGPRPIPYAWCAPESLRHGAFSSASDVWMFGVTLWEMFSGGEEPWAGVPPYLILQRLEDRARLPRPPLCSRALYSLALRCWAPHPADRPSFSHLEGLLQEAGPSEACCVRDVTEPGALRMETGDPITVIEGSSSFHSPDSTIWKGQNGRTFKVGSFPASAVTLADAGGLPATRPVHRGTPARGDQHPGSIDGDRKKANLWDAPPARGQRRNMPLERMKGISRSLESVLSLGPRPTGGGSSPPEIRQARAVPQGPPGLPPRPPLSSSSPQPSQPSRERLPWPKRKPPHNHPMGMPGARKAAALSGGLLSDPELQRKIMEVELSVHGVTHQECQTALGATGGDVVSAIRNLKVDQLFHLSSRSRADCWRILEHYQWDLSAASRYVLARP
# [7] = biological target: T2, Non-receptor tyrosine-protein kinase TNK1 (Homo sapiens); conditions: at 1 µM
# [8] = biological target: Activated CDC42 kinase 1 (Homo sapiens) (UniProt Q07912); conditions: at 0.1 µM
# [9] = biological target: Activated CDC42 kinase 1 (Homo sapiens) (UniProt Q07912); conditions: at 1 µM
# [10] = biological target: High affinity nerve growth factor receptor (Homo sapiens) (UniProt P04629); conditions: at 0.1 µM
# [11] = biological target: High affinity nerve growth factor receptor (Homo sapiens) (UniProt P04629); conditions: at 1 µM
# [12] = biological target: BDNF/NT-3 growth factors receptor (Homo sapiens) (UniProt Q16620); conditions: at 0.1 µM
# [13] = biological target: BDNF/NT-3 growth factors receptor (Homo sapiens) (UniProt Q16620); conditions: at 1 µM
# [14] = biological target: NT-3 growth factor receptor (Homo sapiens) (UniProt Q16288); conditions: at 0.1 µM
# [15] = biological target: NT-3 growth factor receptor (Homo sapiens) (UniProt Q16288); conditions: at 1 µM
# [16] = biological target: T3, Tyrosine-protein kinase TXK (Homo sapiens) (UniProt P42681); conditions: at 0.1 µM
# T3 sequence (whole entry): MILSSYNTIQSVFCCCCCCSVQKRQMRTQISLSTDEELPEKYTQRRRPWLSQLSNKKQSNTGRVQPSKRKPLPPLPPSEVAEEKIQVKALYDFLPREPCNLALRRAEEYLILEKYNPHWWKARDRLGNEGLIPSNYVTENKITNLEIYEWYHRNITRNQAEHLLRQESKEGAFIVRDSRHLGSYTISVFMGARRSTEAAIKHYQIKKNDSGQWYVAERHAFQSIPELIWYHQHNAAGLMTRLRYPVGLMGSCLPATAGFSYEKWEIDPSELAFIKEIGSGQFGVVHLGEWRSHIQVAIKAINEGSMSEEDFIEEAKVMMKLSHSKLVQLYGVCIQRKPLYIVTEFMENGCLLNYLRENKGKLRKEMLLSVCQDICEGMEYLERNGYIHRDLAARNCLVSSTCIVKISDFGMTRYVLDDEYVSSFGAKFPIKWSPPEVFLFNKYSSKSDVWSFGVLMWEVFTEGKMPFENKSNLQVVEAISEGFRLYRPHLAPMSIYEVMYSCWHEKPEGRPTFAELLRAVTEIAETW
# [17] = biological target: T3, Tyrosine-protein kinase TXK (Homo sapiens); conditions: at 1 µM
# [18] = biological target: Non-receptor tyrosine-protein kinase TYK2 (Homo sapiens) (UniProt P29597); conditions: at 0.1 µM;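 further: each value is a mean of the inhibition readings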
# [19] = biological target: T4, Dual specificity protein kinase TTK (Homo sapiens) (UniProt P33981); conditions: at 1 µM;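 further: reported figures are mean TTK inhibition at 1 µM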
# T4 sequence (whole entry): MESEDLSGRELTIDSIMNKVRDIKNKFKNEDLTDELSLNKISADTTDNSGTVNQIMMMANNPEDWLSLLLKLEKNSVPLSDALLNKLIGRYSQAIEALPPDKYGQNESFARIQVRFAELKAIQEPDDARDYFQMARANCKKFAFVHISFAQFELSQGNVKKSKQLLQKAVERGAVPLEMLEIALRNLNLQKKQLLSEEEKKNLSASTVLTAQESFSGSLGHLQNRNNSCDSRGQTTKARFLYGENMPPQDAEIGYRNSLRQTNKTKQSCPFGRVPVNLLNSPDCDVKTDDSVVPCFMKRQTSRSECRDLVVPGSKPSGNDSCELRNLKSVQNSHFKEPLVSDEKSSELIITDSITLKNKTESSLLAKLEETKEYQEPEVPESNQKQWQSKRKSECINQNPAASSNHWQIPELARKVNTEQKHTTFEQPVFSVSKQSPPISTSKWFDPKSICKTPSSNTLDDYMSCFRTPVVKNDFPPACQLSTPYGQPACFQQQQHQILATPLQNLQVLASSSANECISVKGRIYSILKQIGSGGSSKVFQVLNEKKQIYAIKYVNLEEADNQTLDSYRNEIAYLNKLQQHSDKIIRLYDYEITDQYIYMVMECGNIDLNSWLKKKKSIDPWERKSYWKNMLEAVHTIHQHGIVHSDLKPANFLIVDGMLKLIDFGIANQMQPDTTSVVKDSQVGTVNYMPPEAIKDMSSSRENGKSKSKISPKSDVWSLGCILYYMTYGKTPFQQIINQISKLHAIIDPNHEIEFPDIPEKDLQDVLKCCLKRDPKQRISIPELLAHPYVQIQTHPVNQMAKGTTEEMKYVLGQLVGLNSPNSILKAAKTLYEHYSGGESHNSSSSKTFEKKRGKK
# [20] = biological target: T5, Aurora kinase A (Homo sapiens) (UniProt O14965); conditions: at 0.1 µM;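 further: each reported value is a mean percent inhibition of Aurora-A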
# T5 sequence (whole entry): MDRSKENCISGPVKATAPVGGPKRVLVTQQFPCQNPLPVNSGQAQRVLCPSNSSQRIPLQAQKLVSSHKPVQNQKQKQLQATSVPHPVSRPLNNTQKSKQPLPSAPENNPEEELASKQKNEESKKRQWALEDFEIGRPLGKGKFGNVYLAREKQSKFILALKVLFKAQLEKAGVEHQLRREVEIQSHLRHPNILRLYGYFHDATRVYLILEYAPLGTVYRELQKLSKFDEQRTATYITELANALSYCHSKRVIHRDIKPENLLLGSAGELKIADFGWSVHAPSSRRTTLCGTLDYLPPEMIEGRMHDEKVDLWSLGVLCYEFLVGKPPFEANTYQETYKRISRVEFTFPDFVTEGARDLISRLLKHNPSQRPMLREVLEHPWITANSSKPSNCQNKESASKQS
# Sequence of NT-3 growth factor receptor (Homo sapiens) (Q16288 32-839 limits assumed): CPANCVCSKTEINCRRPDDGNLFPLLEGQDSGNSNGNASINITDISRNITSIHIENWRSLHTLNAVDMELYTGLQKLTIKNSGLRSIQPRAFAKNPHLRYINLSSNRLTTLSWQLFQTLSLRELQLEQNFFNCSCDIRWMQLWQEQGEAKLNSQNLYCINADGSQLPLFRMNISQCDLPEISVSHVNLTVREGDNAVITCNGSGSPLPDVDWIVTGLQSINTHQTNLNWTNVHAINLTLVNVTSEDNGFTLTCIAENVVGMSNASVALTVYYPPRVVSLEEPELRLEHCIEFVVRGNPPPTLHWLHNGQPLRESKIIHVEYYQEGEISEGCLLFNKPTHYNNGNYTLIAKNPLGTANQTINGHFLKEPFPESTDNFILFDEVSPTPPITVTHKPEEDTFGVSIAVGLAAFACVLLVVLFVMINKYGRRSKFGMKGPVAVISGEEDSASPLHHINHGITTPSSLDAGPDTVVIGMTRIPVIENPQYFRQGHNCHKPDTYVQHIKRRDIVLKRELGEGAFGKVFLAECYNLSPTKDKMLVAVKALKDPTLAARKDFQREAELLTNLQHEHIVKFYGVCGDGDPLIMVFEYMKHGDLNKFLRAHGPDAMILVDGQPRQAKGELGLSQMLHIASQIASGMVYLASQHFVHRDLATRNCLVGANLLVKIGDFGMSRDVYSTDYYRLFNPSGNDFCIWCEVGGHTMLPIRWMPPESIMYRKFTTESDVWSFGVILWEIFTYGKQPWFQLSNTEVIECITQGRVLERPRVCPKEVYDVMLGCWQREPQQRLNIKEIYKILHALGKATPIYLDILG
# Sequence of Activated CDC42 kinase 1 (Homo sapiens) (Q07912 whole entry, looked up): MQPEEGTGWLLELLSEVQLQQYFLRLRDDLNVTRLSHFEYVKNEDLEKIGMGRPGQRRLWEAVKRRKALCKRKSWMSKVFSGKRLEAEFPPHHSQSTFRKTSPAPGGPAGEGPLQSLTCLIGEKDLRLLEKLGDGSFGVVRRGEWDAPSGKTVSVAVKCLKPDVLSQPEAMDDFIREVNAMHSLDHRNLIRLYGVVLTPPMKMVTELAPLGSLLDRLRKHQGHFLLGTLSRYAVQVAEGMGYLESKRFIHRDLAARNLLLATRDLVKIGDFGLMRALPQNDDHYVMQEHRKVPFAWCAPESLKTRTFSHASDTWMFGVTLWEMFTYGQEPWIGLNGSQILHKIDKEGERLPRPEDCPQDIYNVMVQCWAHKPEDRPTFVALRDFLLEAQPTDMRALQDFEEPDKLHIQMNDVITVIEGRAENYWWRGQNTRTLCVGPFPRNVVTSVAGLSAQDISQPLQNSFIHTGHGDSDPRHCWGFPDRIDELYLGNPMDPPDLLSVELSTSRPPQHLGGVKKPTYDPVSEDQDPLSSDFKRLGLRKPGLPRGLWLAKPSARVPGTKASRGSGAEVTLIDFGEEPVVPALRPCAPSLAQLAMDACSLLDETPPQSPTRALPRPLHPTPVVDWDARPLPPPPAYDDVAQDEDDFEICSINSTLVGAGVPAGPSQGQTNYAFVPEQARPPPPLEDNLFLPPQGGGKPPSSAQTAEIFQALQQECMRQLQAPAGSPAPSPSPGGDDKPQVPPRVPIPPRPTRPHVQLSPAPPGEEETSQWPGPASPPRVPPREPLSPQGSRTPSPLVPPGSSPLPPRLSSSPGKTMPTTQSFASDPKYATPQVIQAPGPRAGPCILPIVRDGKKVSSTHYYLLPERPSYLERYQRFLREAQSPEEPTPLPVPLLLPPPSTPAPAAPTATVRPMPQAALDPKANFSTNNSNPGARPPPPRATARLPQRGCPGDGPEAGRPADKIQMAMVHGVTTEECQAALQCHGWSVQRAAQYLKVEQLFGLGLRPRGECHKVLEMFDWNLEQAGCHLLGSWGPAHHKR
# Sequence of High affinity nerve growth factor receptor (Homo sapiens) (P04629 33-796 limits assumed): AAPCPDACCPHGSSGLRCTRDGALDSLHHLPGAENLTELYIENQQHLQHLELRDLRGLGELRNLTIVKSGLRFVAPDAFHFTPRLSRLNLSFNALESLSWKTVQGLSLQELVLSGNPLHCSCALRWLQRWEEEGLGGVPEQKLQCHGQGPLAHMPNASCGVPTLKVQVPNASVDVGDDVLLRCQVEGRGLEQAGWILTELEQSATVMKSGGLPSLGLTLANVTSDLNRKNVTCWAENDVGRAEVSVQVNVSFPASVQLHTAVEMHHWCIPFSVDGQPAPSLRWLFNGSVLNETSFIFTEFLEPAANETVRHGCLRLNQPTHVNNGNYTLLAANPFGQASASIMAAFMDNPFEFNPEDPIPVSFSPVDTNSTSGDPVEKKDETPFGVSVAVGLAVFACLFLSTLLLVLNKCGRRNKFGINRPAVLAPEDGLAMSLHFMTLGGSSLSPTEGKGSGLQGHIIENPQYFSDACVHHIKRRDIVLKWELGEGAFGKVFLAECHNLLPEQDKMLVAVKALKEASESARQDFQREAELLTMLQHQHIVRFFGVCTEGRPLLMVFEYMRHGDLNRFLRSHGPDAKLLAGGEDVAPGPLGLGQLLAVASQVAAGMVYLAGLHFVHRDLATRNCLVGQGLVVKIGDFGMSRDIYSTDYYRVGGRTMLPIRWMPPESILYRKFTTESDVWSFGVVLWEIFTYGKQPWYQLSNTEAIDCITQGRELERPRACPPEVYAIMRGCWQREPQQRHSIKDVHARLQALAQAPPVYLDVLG
# Sequence of Angiopoietin-1 receptor (Homo sapiens) (Q02763 whole entry): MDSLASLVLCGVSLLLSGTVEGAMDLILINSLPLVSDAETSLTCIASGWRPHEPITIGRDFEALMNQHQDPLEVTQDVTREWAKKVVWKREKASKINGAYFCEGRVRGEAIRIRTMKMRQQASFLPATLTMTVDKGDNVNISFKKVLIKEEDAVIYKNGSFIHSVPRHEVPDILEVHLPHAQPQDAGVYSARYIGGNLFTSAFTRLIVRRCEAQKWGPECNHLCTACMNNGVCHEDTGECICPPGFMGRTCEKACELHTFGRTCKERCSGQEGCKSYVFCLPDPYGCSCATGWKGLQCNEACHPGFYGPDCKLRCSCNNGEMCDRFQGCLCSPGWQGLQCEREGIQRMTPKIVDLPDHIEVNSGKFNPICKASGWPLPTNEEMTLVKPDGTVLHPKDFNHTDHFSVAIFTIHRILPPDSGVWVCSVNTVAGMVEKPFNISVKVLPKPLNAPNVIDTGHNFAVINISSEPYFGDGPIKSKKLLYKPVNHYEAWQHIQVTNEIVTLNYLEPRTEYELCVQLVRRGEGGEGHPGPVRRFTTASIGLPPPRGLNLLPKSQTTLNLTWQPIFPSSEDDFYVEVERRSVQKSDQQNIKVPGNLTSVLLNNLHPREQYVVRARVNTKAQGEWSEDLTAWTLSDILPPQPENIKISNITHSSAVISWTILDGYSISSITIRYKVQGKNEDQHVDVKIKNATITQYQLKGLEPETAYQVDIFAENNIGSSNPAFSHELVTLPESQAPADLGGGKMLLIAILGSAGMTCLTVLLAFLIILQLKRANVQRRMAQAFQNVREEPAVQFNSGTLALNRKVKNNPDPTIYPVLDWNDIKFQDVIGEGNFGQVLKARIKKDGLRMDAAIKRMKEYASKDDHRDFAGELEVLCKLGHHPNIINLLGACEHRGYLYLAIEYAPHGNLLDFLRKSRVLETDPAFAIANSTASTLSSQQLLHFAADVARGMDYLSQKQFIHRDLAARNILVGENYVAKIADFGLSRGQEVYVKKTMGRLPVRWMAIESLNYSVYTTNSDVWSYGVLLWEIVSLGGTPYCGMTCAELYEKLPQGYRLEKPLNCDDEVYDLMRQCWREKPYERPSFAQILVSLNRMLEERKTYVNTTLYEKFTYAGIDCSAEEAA
# Sequence of Non-receptor tyrosine-protein kinase TYK2 (Homo sapiens) (P29597 whole entry): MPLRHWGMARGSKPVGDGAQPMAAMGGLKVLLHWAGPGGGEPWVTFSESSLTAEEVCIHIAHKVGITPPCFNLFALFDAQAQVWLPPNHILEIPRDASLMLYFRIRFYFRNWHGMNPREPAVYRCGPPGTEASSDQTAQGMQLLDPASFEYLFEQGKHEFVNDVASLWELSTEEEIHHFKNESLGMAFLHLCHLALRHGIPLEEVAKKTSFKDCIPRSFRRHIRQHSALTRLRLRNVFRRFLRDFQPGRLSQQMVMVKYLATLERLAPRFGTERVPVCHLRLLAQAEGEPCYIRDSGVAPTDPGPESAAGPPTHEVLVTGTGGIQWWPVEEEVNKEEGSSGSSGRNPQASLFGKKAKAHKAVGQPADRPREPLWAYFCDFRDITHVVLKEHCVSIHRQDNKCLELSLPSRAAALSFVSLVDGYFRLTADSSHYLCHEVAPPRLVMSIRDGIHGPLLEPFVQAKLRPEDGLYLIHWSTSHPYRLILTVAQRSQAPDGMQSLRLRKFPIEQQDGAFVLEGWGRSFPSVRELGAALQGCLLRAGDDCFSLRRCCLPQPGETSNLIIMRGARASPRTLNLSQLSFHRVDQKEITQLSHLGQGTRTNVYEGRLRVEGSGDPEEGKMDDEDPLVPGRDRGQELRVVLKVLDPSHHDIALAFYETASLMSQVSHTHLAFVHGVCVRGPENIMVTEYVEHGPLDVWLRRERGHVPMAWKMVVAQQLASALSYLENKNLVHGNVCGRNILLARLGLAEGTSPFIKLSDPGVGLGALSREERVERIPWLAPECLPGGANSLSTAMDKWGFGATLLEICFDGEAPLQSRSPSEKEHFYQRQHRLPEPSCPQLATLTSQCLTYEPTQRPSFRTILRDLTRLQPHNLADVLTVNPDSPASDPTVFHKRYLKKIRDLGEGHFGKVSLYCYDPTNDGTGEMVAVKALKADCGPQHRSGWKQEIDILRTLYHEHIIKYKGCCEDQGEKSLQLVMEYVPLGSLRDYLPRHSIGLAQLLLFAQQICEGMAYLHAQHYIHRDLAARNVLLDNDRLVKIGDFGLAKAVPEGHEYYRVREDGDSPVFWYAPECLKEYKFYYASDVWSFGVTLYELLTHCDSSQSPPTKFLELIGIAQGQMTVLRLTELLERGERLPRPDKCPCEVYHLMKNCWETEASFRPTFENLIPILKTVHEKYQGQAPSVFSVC
smiles,measurement,setting,value
CCOc1ccc2c(-c3ccnc(Nc4cc(OC)cc(C(F)(F)F)c4)n3)cnn2n1,inhibition,[1],-0.62%
same,inhibition,[2],2.25%
same,inhibition,[3],7.24%
same,inhibition,[4],7.37%
same,inhibition,[5],13.5%
same,inhibition,[6],2.46%
same,inhibition,[7],12.4%
same,inhibition,[8],0.16%
same,inhibition,[9],1.19%
same,inhibition,[10],0.62%
same,inhibition,[11],3.16%
same,inhibition,[12],-1.33%
same,inhibition,[13],3.13%
same,inhibition,[14],-1.23%
same,inhibition,[15],4.94%
same,inhibition,[16],0.98%
same,inhibition,[17],3.69%
same,inhibition,[18],-2.65%
same,inhibition,[19],8.93%
same,inhibition,[20],0.65%
CS(=O)(=O)Nc1ccc(-c2ccc3c(NC(=O)C4CC4)n[nH]c3c2)cc1,inhibition,[1],-1.82%
same,inhibition,[2],3.96%
same,inhibition,[3],7.11%
same,inhibition,[4],2.18%
same,inhibition,[5],10.9%
same,inhibition,[6],2.68%
same,inhibition,[7],5.17%
same,inhibition,[8],1.26%
same,inhibition,[9],3.12%
same,inhibition,[10],2.98%
same,inhibition,[11],3.27%
same,inhibition,[12],2.22%
same,inhibition,[13],5.91%
same,inhibition,[14],2.1%
same,inhibition,[15],9.06%
same,inhibition,[16],2.62%
same,inhibition,[17],5.31%
same,inhibition,[18],-0.89%
same,inhibition,[19],11.9%
same,inhibition,[20],2.55%
OCCCNc1nccc(-c2c(-c3ccc(F)cc3)nn3cc(C(F)(F)F)ccc23)n1,inhibition,[1],0.36%
same,inhibition,[2],3.37%
same,inhibition,[3],5.41%
same,inhibition,[4],2.38%
same,inhibition,[5],5.06%
same,inhibition,[6],0.14%
same,inhibition,[7],3.92%
same,inhibition,[8],0.22%
same,inhibition,[9],1.57%
same,inhibition,[10],3.24%
same,inhibition,[11],1.07%
same,inhibition,[12],1.2%
same,inhibition,[13],1.1%
same,inhibition,[14],2.9%
same,inhibition,[15],2.72%
same,inhibition,[16],4.77%
same,inhibition,[17],6.39%
same,inhibition,[18],-6.14%
same,inhibition,[19],4.7%
same,inhibition,[20],0.87%
O=C(Nc1n[nH]c2nnc(-c3cccnc3)cc12)C1CC1,inhibition,[1],0.88%
same,inhibition,[2],0.17%
same,inhibition,[3],3.48%
same,inhibition,[4],1.38%
same,inhibition,[5],1.88%
same,inhibition,[6],-1.13%
same,inhibition,[7],0.09%
same,inhibition,[8],0.32%
same,inhibition,[9],1.68%
same,inhibition,[10],0.12%
same,inhibition,[11],-0.64%
same,inhibition,[12],-0.74%
same,inhibition,[13],0.57%
same,inhibition,[14],-0.44%
same,inhibition,[15],-0.22%
same,inhibition,[16],0.3%
same,inhibition,[17],2.21%
same,inhibition,[18],1.8%
same,inhibition,[19],2.14%
same,inhibition,[20],0.85%
COc1ccc2ncn(-c3cc(O[C@H](C)c4ccccc4C(F)(F)F)c(C(N)=O)s3)c2c1,inhibition,[1],0.76%
same,inhibition,[2],1.04%
same,inhibition,[3],-0.18%
same,inhibition,[4],1.94%
same,inhibition,[5],4.83%
same,inhibition,[6],1.54%
same,inhibition,[7],19.8%
same,inhibition,[8],0.19%
same,inhibition,[9],2.86%
same,inhibition,[10],-0.31%
same,inhibition,[11],2.53%
same,inhibition,[12],-0.31%
same,inhibition,[13],4.65%
same,inhibition,[14],0.4%
same,inhibition,[15],5.65%
same,inhibition,[16],1.46%
same,inhibition,[17],2.56%
same,inhibition,[18],0.28%
same,inhibition,[19],5.58%
same,inhibition,[20],-0.03%
CS(=O)(=O)CCNCc1ccoc1-c1ccc2ncnc(Nc3ccc(OCc4ccccc4)cc3)c2c1,inhibition,[1],0.23%
same,inhibition,[2],0.03%
same,inhibition,[3],3.04%
same,inhibition,[4],1.86%
same,inhibition,[5],4.86%
same,inhibition,[6],1.08%
same,inhibition,[7],5.74%
same,inhibition,[8],0.06%
same,inhibition,[9],0.6%
same,inhibition,[10],1.31%
same,inhibition,[11],1.88%
same,inhibition,[12],1.72%
same,inhibition,[13],4.41%
same,inhibition,[14],2.02%
same,inhibition,[15],1.74%
same,inhibition,[16],0.41%
same,inhibition,[17],1.96%
same,inhibition,[18],1.14%
same,inhibition,[19],5.58%
same,inhibition,[20],3.55%
COc1cc(Nc2ncc(-c3ccccc3)o2)cc(OC)c1,inhibition,[1],-7.57%
same,inhibition,[2],2.12%
same,inhibition,[3],7.94%
same,inhibition,[4],3.94%
same,inhibition,[5],7.85%
same,inhibition,[6],2.49%
same,inhibition,[7],31.1%
same,inhibition,[8],1.44%
same,inhibition,[9],3.07%
same,inhibition,[10],3.5%
same,inhibition,[11],19.7%
same,inhibition,[12],8.32%
same,inhibition,[13],35.2%
same,inhibition,[14],6.57%
same,inhibition,[15],30.5%
same,inhibition,[16],-1%
same,inhibition,[17],8.54%
same,inhibition,[18],-5.97%
same,inhibition,[19],11.9%
same,inhibition,[20],5.61%
